Screen size: about 410,000 compounds; about 6,400 (1.6%) were called active. About 20% were inconclusive and are not listed. The call rests on the fitted dose curve; in most records, active means well fitted inhibition curve with a large enough effect; inconclusive means small, poorly fitted or top-dose-only effect; inactive means no such curve, though single readings can be large or run the other way. The entries come from a sample that favours actives as a whole.
biological target: Glucagon-like peptide 1 receptor (Homo sapiens) (UniProt P43220); assay: qHTS of GLP-1 Receptor Inverse Agonists (Inhibition Mode); conditions: HEK293 GLP-1R CRE-luciferase, luminescence, 24 h, GLP-1R form is constitutively active; series mostly up to 38.3 µM; activity change, negative = inhibition: at the top concentration; further: nearly all actives have a fitted effect of over 55% in size
Method in brief: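 Seeding at 200 cells/uL, 12 h culture, 24 hr compound treatment, then luciferase reagent and a luminescence read; cells are HEK293 stably expressing a constitutively active GLP-1R plus cAMP-responsive luciferase.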
On the % scale 0 is the no-effect control and ±100 the full control effect; potency means the concentration at half of the fitted maximal effect.

Chain of Glucagon-like peptide 1 receptor (Homo sapiens) (P43220 whole entry, looked up): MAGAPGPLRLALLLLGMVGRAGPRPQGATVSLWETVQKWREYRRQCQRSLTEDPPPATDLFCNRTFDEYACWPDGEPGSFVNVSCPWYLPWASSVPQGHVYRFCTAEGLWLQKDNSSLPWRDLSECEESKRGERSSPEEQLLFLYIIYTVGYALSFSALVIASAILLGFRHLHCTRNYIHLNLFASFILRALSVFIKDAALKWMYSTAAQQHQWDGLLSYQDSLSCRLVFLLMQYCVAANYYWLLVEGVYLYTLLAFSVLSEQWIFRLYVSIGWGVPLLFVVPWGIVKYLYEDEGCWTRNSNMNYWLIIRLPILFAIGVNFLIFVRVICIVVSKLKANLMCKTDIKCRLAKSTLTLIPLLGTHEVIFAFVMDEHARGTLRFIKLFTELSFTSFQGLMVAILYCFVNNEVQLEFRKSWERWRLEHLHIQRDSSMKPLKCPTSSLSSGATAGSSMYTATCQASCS

Activity change, negative = inhibition, inactive:
CN(C)CCCNC(=S)N1CCC(c2nc3ccccc3[nH]2)CC1 14.6%
CO[C@@H]1CN(C)C(=O)c2cc(NC(=O)C3CC3)ccc2OC[C@H](C)N(C(=O)CN2CCOCC2)C[C@@H]1C 19.3%
O=S1(=O)CC(N2CCSCC2)CN1Cc1cn(Cc2cccc(Cl)c2)nn1 (configuration not stated) 6.48%
CC(=O)Nc1cc(-c2ccc(N3CCN(C)CC3)cc2)cn2c(-c3cccc(C(=O)N(C)C)c3)cnc12 14.6%
NS(=O)(=O)c1ccc(CNC(=O)c2cccc(S(=O)(=O)N3CCc4ccccc43)c2)cc1 -4.07%
CC(C)CN1C(=O)CN(S(C)(=O)=O)CC1(C)C(=O)NCc1ccccc1 (configuration not stated) 18.3%
C=CC[C@@H](CC(=O)N[C@H](CO)Cc1ccccc1)C(=O)N[C@H](C)COC(=O)[C@@H](CC=C)Cc1ccc(F)cc1 -24.5%
CCN(CC)C(=O)C(C)N1c2cccc3cccc(c23)S1(=O)=O (configuration not stated) -23.4%
Cc1ccc(NC(=O)Cn2sc3ccccc3c2=O)cc1 -7.13%
O=S1(=O)CC(N2CCN(c3ccccn3)CC2)CN1Cc1ccc(F)cc1 (configuration not stated) -6.64%
CCN(CC(=O)Nc1ccc(NC(C)=O)cc1)C(=O)C1CC(=O)N(c2ccc3c(c2)OCCO3)C1 (configuration not stated) 12.8%
CC(C)[C@H](NC(=O)c1ccccc1F)C(=O)Nc1cccc(S(=O)(=O)N2CCOCC2)c1 -8.55%
O=C(NCc1cccc(C(F)(F)F)c1)c1ccc2sc(COCCO)nc2c1 -3.62%
O[C@H]1CN(Cc2cccs2)[C@@H](c2ccc(Cl)cc2)C[C@@H]1n1cc(C2CC2)nn1 1.31%
COc1cccc(CN(C)C(=O)CC[C@H]2O[C@@H](n3cnc4c(NC(=O)c5ccccc5)ncnc43)[C@H](O)[C@@H]2O)c1 23.6%
Cc1ccc(S(=O)(=O)c2c(COC(=O)c3cccc(Cl)c3)c(-c3ccccc3)nn2C)cc1 -8.24%
CCN(C(=O)Nc1cccc2ccccc12)c1ccccc1 -26.5%
CCOC(=O)N1CCN(C(c2ccnc3ccccc23)c2nnnn2-c2c(C)cccc2C)CC1 (configuration not stated) -20.8%
OCc1ccc(OCCCOc2cccc3cccnc23)cc1 25.8%
CSc1ccc(CCNC(=O)CS(=O)(=O)Cc2nc(-c3ccccc3F)oc2C)cc1 9.93%
CCC(=O)NC(=S)Nc1ccc(NC(=O)c2ccco2)c(Cl)c1 56.6%
O=S(=O)(Cc1ccccc1)c1nc2ccccc2n1Cc1ccccn1 0.0124% [at 7.66 µM]
Cc1ccn2c(-c3csc(Nc4ccc(C(=O)O)cc4)n3)c(C)nc2c1 -7.71%
CC(Sc1ccc(S(=O)(=O)N2CCN(C)CC2)cn1)C(=O)NC1CCCC(C)C1C (configuration not stated) 6.55%
COc1ccc(NC(=O)c2c(C)oc3c2CCCC3)cc1 0%
O=C(NCCN1CCOCC1)C1CCN(S(=O)(=O)c2ccccc2)CC1 4.84%
COc1ccc(NC(=O)N(C)C[C@@H]2OCc3cn(nn3)CCCC(=O)N([C@H](C)CO)C[C@H]2C)c(OC)c1 -5.31%
CCc1nc2c(OCC(N)=O)cccn2c1N(C)C(=O)c1ccc(OC)cc1 21.3%
CCN(CC(=O)NCc1cccs1)S(=O)(=O)c1ccc(NC(C)=O)cc1 9.52%
COc1ccccc1NC(=O)C(CC(=O)O)Cc1cc(C)cc(C)c1 (configuration not stated) -6.79%
Cc1nccn1-c1ccc(NC(=O)[C@H]2O[C@@H](n3cnc4c(N)ncnc43)[C@H](O)[C@@H]2O)cc1 32.2%
c1ccc(Cc2c(-c3ccco3)nc3c4ccccc4ccn23)cc1 -57%
CCOC(=O)C1(CCOC)CCN(Cc2ccc(C(=O)OC)cc2)CC1 -8.63%
C[C@H]1CN([C@@H](C)CO)C(=O)c2cc(-c3ccccc3F)cnc2O[C@H]1CN(C)C(=O)C1CCOCC1 -13.6%
O=C(Nc1cc(Br)ccc1F)c1nc[nH]c1C(=O)NCc1ccccc1 -18.9%
Cn1nc(-c2ccccc2)c(CO)c1Sc1ccccc1 -24%
O=S1(=O)CCN(Cc2ccccc2)CC1 12.2%
CCN1CC(CN(C)Cc2nc(-c3ccc(Cl)cc3)no2)CC1=O (configuration not stated) -4.38%
CSc1ncnc2c1ncn2CCCNCc1ccco1 14.9%
C[C@H]1Cn2cnc(C(=O)N[C@@H](Cc3c[nH]c4ccccc34)C(=O)OC(C)(C)C)c2C(=O)N1 6.39%
CCC(C)Sc1nc2c(c(=O)[nH]c(=O)n2C)n1CC(O)COc1cccc2ccccc12 (configuration not stated) 7.64%
CC1(C(=O)NS(=O)(=O)c2ccccc2Cl)CCN1C(=O)c1cccc(F)c1 (configuration not stated) 5.93%
O=S(=O)(CCc1nc2ccccc2o1)c1ccc(Cl)cc1 -14.7%
COCCn1c(SCC(=O)Nc2ccc(F)cc2F)nc2c(c1=O)SCC2 14.7%
OC[C@@H]1CN(Cc2cccs2)C[C@H](n2cnc3c(NC4CCCC4)ncnc32)O1 6.84%
COc1ccc(CN2C(=O)C(CC(=O)NC3CCCCC3)CC(C(=O)N3CCOCC3)=C2C)cc1 (configuration not stated) 10.1%
CC1(C(=O)NCc2ccccc2)CSCC(=O)N1CCCn1ccnc1 (configuration not stated) 0.0455%
Cc1nnc(NCCO)c2ccccc12 20.4%
O=C(Nc1sc2c(c1C(=O)O)CCC2)c1ccccc1F -23.1%

Potency, active:
CCCCCCCC(=O)NC(Nc1ccccc1OC)C(Cl)(Cl)Cl (configuration not stated) 6.31 µM
Cc1ccc(-c2nn(-c3ccccc3)cc2/C=C/C(=O)Nc2cccc(S(N)(=O)=O)c2)cc1 5.01 µM
CCC1=Nc2cc(C(=O)NCC(C)c3ccccc3)ccc2Sc2ccc(C)cc21 (configuration not stated) 5.01 µM
CCN(CC(=O)Nc1cc(Cl)ccc1C)C(=O)CSCc1ccccc1 12.6 µM
C#CC(C)(CC)NC(=O)Cn1nnc(-c2ccc(OCc3c(F)cccc3Cl)cc2)n1 (configuration not stated) 3.16 µM
Cc1ccc2cccc(NC(=O)c3cccc4ccccc34)c2n1 11.2 µM
CC(C)CC1C(=O)N(Cc2cn(Cc3ccco3)nn2)CCS(=O)(=O)N1Cc1ccc(-c2ccc(Cl)c(Cl)c2)cc1 (configuration not stated) 10 µM
Cc1ccccc1OCC(=O)Nc1ccc(N2CCN(C(=O)C(C)C)CC2)c(Cl)c1 3.98 µM
COc1ccccc1N1CCN(CCCCOc2ccc(F)cc2)CC1 12.6 µM
Cc1oc2c(F)c(F)c(F)c(F)c2c1S(=O)(=O)Nc1cccc(C(F)(F)F)c1 3.98 µM
Cc1cccc(N2CCN(C(=O)c3ccc4c(c3)CCN4S(=O)(=O)c3ccccc3)CC2)c1C 7.94 µM
Cc1cccc(Nc2nc(-c3ccccc3)cs2)n1 3.16 µM
CCC(c1nc2ccccc2[nH]1)n1c(=O)c(-c2cccs2)nc2ccccc21 (configuration not stated) 10 µM

From PubChem BioAssay AID624417 (National Center for Advancing Translational Sciences (NCATS), 2012)
